The text below walks through data of PubChem BioAssay.

Molecules are shown by their SMILES. Unmarked numbers belong to inactive results. For some of these results: Potency and affinity values are given separately. The list shows a part of the results. Calls of active or inactive are those of the source.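 The calls were made as follows, unless noted: active = membrane potential signal moving either way by over 3 SD of the maximum-effect control, in both duplicate plates, meaning non-specific; inactive = the rest.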

The target in assay [1] is Short transient receptor potential channel 4 (Mus musculus) (UniProt Q9QUQ5). Nature of the assay: DAMGO-gated TRPC4 membrane potential modulation – cell-based, second specificity screen, HEK293 TRPC4/mu-opioid, selectivity assay for TRPC6 inhibitor project, confirmation (AID 2776;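 active = compounds whose fluorescence signal differed from control wells by over 3 SD, either direction, in both duplicate plates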). Conditions: HEK293 TRPC4/MOR, membrane potential dye fluorescence, at 10 µM, channel activated by saturating DAMGO dose; stronger effect = higher value.

In assay [2] the test system is transient receptor potential cation channel C4 (TRPC4), mouse. Nature of the assay: membrane potential change in TRPC4 cells – cell-based, HEK293 TRPC4/mu-opioid, membrane potential dye, selectivity assay for TRPC6 inhibitor project, confirmation (AID 2777;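 active = rise or fall in signal beyond 3 SD of buffer-only wells in both replicate plates, either sign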;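 also: integrated kinetic ratio of fluorescence range over baseline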). Conditions: membrane potential fluorescence, at 10 µM.
Assay [3] in a line: parental HEK293 depolarization signal interference – cell-based, second counter screen, counter-screen for TRPC6 inhibitor project, confirmation (AID 2779). The following applies: parental HEK293 membrane potential dye fluorescence; at 10 µM; maximal acetylcholine challenge after compound addition.
Assay [4] is described as follows: nonspecific voltage dye signal in HEK293 – cell-based, parental HEK293, counter-screen for TRPC6 inhibitor project, confirmation (AID 2780;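 active = membrane potential signal shifting up or down by more than 3 SD of buffer-only wells, on both duplicate plates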;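 as to membrane potential signal change: plate controls were buffer EC0 wells for no effect and acetylcholine ECmax wells for full effect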). The following applies: parental HEK293 membrane potential dye fluorescence; at 10 µM.
Assay [5] has as its target Short transient receptor potential channel 6 (Mus musculus) (UniProt Q61143). Nature of the assay: blockers of TRPC6 cation channel activity – HEK293 cells, membrane potential dye, duplicate, confirmation (AID 488960;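 active = fluorescence ratio falls more than 5 SD below the full-stimulation control mean, in both duplicate runs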;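 as to inhibition: integrated fluorescence ratio of peak minus minimum over baseline after agonist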). Conditions: ACh-evoked depolarization, at 10 µM; stronger effect = higher value.
Assay [6] has the same target. Nature of the assay: mouse TRPC6 channel activators, confirmation, HEK293 cells, membrane potential dye, duplicate (AID 488961;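 active = ratio signal rise beyond 5 SD above unstimulated control wells' mean, seen in both duplicate runs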). Conditions: HEK293-TRPC6 membrane potential dye fluorescence, FDSS, at 10 µM; stronger effect = higher value.
Assay [7] has as its system TRPC4 beta (transient receptor potential cation channel C4), mouse. The assay is described as follows: TRPC4 cation channel opening, retest – cell-based, Fluo4 calcium, HEK293 TRPC4beta/mu-opioid, duplicates, 10 µM, confirmation (AID 2426;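 active = fluorescence ratio normalized to control raised more than 50% in primary screen plus both repeat runs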;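 also: percent rise of integrated ratio over buffer wells lacking compound which define 0%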). Conditions: Fluo4 calcium fluorescence, at 10 µM; stronger effect = higher value.
Assay [8] has as its system transient receptor potential cation channel C4 beta (TRPC4), mouse. The assay is described as follows: TRPC4 cation channel opening, second retest – cell-based, second round, Fluo4, HEK293 TRPC4beta/mu-opioid, 1 µM, confirmation (AID 2461;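 active = primary screen active and over 50% activation in each of two duplicate runs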;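 as to activation: 0% = wells without test compound as baseline of integrated fluorescence ratio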). Conditions: Fluo4 calcium fluorescence, at 1 µM; stronger effect = higher value.
In assay [9] the test system is TRPC4 (transient receptor potential cation channel C4 beta), mouse. Nature of the assay: potentiation of DAMGO EC20 TRPC4 response – cell-based, second round, Fluo-4, HEK293 TRPC4beta/mu-opioid, 1 µM, confirmation (AID 2554;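 active = primary screen hit whose fluorescence ratio, in both repeats, exceeds the weak agonist control mean by 3 SD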). The following applies: DAMGO EC20, Fluo-4 calcium flux, at 1 µM; stronger effect = higher value.
Assay [10] deals with TRPC4 beta (transient receptor potential cation channel C4), mouse. Nature of the assay: potentiation of DAMGO EC20 TRPC4 response – cell-based, Fluo-4, HEK293 TRPC4beta/mu-opioid, confirmation (AID 2555;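 active = primary screen hit whose calcium fluorescence ratio, in both repeats, exceeds the weak agonist control mean by 3 SD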). Conditions: DAMGO EC20, Fluo-4 calcium flux, at 10 µM; stronger effect = higher value. (In general: Calcium flux is commonly read through the fluorescence of an indicator in the cells.)

Assay [11] has as its target Short transient receptor potential channel 4 (Mus musculus) (UniProt Q9QUQ5). The assay is described as follows: blockers of DAMGO-evoked TRPC4 calcium flux – cell-based, Fluo4, HEK293 TRPC4beta/mu-opioid, confirmation (AID 2636;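 active = calcium signal cut by more than 3 SD below the full-agonist control yet still positive, in both repeats and the earlier primary screen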). The following applies: at 10 µM; stronger effect = higher value.
Assay [12] has the same target. The assay is described as follows: blockers of DAMGO-evoked TRPC4 calcium flux – cell-based, second round, Fluo4, HEK293 TRPC4beta/mu-opioid, 1 µM, confirmation (AID 2637;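 active = calcium signal ratio cut to more than 3 SD under the fully stimulated control mean yet still positive, in both repeats and the primary screen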). Conditions: at 1 µM; stronger effect = higher value.
The target is the same in assay [13]. The assay is described as follows: block of DAMGO-driven TRPC4 calcium entry – cell-based, HEK293 TRPC4/mu-opioid, Fluo-4 calcium, dose response (AID 434942;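 active = primary screen inhibitor hit that blocks the TRPC4 channel at some tested dose, yielding a dose curve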).
Assay [14] concerns the target Short transient receptor potential channel 6 (Mus musculus) (UniProt Q61143). Nature of the assay: TRPC6 blockade by TRPC4 inhibitor hits – cell-based, HEK293, membrane potential dye, duplicate, selectivity assay for TRPC4 inhibitor project, confirmation (AID 434948;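 active = active in primary screen and both duplicates, each dropping signal beyond three positive-control SD with fluorescence still positive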). Conditions: HEK293 TRPC6, membrane potential dye fluorescence, at 10 µM, stimulated with maximal-effect acetylcholine; stronger effect = higher value.

Assay [15] shares this target. Nature of the assay: TRPC6 opening by TRPC4 activator hits – cell-based, HEK293, membrane potential dye, duplicate, selectivity assay for TRPC4 activator project, confirmation (AID 434950;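 active = membrane potential signal rise above negative control mean plus 3 SD in both duplicates, also active in the earlier TRPC4 screen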;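 also: 0% = buffer only wells and 100% = acetylcholine maximal-effect wells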). Conditions: HEK293 TRPC6, membrane potential fluorescence, at 10 µM; activation: stronger effect = higher value; outcome: activation.
The target is the same in assay [16]. The assay is described as follows: positive modulators of mouse TRPC6 channel – HEK293 cells, membrane potential dye, duplicate, selectivity assay for TRPC4 potentiator project, confirmation (AID 434952;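 active = compound raising the membrane signal above positive-control mean plus 3 SD in both repeats, and a primary screen hit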). The following applies: HEK293 TRPC6, membrane potential dye fluorescence, at 10 µM, maximal acetylcholine added after compound; stronger effect = higher value.
In assay [17] the target is Short transient receptor potential channel 4 (Mus musculus) (UniProt Q9QUQ5). Nature of the assay: calcium flux activators in TRPC4/5HT1a cells, counter-screen for TRPC4 activator project, cell-based, second counter screen, HEK293 TRPC4/5HT1a, Fluo-4 (AID 434977;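 active = calcium signal rise above buffer-control mean plus 5 SD in both duplicates, and also a hit in the primary screen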;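 also: plate controls were assay buffer for no effect and maximal serotonin response for full effect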). Conditions: Fluo-4 calcium flux, at 10 µM; stronger effect = higher value.
The nature of assay [18]: serotonin-gated TRPC4 signal block – cell-based, second counter screen, HEK293 TRPC4/5HT1a, Fluo-4, counter-screen for TRPC4 inhibitor project, confirmation (AID 434978;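 active = primary screen active whose calcium signal fell more than 3 SD beyond the full-serotonin control mean in both duplicate plates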;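 also: serotonin given first at submaximal then at maximal dose after compound preincubation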). Conditions: Fluo-4 calcium flux, at 10 µM, serotonin added to trigger calcium flux; stronger effect = higher value. In general terms: A counterscreen serves to expose hits that act by an unwanted route or on another target.

Assay [19] relates to TRPC4 (mouse), co-expressed with 5HT1a in HEK293. The assay is described as follows: enhancement of serotonin-evoked TRPC4 response – cell-based, second counter screen, HEK293 TRPC4/5HT1a, Fluo-4, counter-screen for TRPC4 potentiator project, confirmation (AID 434979;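 active = signal rise over 3 SD above mean of control wells given weak agonist, in both repeats and first screen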). Conditions: Fluo-4 calcium flux, at 10 µM, serotonin added at its EC20 dose; stronger effect = higher value.
A short description of assay [20]: nonspecific calcium rise without TRPC4 – cell-based, HEK293 mu-opioid receptor line, counter-screen for TRPC4 activator project, confirmation (AID 449723;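 active = hit in primary screen, with calcium signal over 5 SD above buffer well mean in both duplicates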;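 also: counter screen cells carry the mu-opioid receptor alone and lack TRPC4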). The following applies: HEK293 mu-opioid cells, Fluo-4 calcium fluorescence, at 10 µM; stronger effect = higher value.
Assay [21] in a line: nonspecific potentiation of DAMGO calcium response – cell-based, HEK293 mu-opioid receptor line, counter-screen for TRPC4 allosteric potentiator project, confirmation (AID 449724;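 active = calcium signal rise more than 3 SD above the low-dose agonist control mean, in both duplicate plates and the primary screen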). Conditions: HEK293 mu-opioid receptor cells, Fluo-4 calcium flux, at 10 µM, compound added before EC20 DAMGO stimulus; stronger effect = higher value.
For assay [22], the target named is Potassium voltage-gated channel subfamily KQT member 1 (Homo sapiens) (UniProt P51787). The assay is described as follows: blockers of human KCNQ1 channel – cell-based, Tl flux, duplicate, confirmation (AID 588353;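 active = primary screen active, with duplicate mean exceeding buffer control mean plus 3 SD of buffer wells, cut at about 28% in these data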;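 also: 0% = buffer control ratio and 100% = XE991 inhibitor control ratio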). The following applies: KCNQ1 cell line, FluxOR thallium flux fluorescence, at 10 µM, stronger effect = higher value.
Assay [23] can be described thus: nonspecific activity in CHO-K1 cells without KCNQ1 – parental CHO cells, Tl flux, counter-screen for KCNQ1 inhibitor project (AID 588366;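 active = mean of duplicate thallium-flux fluorescence ratios in parental host cells more than 5 SD below the buffer control mean, cut at about 0.38 in these data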;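 also: ratio is peak minus minimum fluorescence divided by baseline fluorescence; actives read low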). The following applies: parental CHO-K1, FluxOR thallium flux fluorescence ratio; at 10 µM; stronger effect = lower value; zero means no signal rise above baseline.
For assay [24], the target named is Potassium voltage-gated channel subfamily KQT member 2 (Rattus norvegicus) (UniProt O88943). Nature of the assay: block of rat KCNQ2 potassium channel – cell-based, selectivity assay for KCNQ1 inhibitor project (AID 651746;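 active = mean percent inhibition of the KCNQ2 thallium signal more than 5 SD above the buffer-only control wells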;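 also: KCNQ2 expressed in CHO cells; 0% = buffer control wells and 100% = XE-991 inhibitor control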). Conditions: KCNQ2 cells, FluxOR thallium flux fluorescence, at 10 µM; stronger effect = higher value.
In assay [25] the target is Potassium voltage-gated channel subfamily E member 1 (Homo sapiens) + Potassium voltage-gated channel subfamily KQT member 1 (Homo sapiens) (UniProt P15382+P51787). The assay is described as follows: block of human IKs channel complex – CHO-K1 cells, thallium flux, FluxOR, selectivity assay for KCNQ1 inhibitor project (AID 652147;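 active = mean percent inhibition of duplicate wells above the buffer-only control mean plus 3 SD of those controls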). Conditions: KCNQ1/KCNE1 cells, FluxOR thallium flux fluorescence, at 10 µM; stronger effect = higher value.
Potassium voltage-gated channel subfamily E member 1 (Homo sapiens) + Potassium voltage-gated channel subfamily KQT member 1 (Homo sapiens), sequence (P51787 whole entry, looked up): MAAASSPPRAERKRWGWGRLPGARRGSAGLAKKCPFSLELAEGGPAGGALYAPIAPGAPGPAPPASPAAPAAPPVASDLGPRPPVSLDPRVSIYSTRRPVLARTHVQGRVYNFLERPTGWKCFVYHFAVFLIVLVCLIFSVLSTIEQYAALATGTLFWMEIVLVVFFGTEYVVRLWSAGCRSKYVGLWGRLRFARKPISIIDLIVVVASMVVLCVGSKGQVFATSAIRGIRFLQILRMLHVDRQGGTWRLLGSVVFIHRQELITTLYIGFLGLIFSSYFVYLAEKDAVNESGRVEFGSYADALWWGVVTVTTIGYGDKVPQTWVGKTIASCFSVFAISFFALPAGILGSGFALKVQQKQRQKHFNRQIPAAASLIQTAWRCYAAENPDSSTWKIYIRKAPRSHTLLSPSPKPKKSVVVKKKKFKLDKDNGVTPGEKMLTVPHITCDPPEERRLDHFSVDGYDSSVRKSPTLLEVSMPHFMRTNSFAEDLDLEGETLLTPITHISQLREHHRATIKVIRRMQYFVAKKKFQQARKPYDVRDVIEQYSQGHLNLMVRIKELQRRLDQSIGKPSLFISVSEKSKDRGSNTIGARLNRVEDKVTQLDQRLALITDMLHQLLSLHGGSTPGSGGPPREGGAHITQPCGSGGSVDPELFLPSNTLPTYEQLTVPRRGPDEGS

Short transient receptor potential channel 6 (Mus musculus), sequence (Q61143 whole entry, looked up): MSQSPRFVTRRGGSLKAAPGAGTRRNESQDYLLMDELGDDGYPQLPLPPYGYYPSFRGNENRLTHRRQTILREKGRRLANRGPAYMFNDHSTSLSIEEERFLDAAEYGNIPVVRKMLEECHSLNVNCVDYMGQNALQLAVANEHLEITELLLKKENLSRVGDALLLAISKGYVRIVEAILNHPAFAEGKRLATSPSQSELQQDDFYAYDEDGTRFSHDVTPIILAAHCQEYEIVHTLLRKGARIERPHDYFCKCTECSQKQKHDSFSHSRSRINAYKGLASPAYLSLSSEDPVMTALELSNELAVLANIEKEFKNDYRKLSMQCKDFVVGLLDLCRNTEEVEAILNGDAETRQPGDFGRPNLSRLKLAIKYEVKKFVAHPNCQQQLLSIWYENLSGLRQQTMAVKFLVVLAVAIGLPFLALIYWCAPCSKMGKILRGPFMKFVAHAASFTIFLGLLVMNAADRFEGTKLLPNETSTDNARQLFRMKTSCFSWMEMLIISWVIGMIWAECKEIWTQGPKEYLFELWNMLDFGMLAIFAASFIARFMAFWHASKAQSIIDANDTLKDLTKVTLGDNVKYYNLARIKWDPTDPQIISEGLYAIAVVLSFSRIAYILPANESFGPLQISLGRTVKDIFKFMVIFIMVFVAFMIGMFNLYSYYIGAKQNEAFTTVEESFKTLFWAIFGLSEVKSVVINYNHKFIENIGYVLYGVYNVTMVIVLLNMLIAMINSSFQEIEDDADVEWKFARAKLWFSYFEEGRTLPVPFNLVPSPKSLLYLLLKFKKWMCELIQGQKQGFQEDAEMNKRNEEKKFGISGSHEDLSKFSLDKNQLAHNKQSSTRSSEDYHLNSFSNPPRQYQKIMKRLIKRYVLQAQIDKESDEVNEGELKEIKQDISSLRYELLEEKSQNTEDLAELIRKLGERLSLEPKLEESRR
Short transient receptor potential channel 4 (Mus musculus), sequence (Q9QUQ5 whole entry, looked up): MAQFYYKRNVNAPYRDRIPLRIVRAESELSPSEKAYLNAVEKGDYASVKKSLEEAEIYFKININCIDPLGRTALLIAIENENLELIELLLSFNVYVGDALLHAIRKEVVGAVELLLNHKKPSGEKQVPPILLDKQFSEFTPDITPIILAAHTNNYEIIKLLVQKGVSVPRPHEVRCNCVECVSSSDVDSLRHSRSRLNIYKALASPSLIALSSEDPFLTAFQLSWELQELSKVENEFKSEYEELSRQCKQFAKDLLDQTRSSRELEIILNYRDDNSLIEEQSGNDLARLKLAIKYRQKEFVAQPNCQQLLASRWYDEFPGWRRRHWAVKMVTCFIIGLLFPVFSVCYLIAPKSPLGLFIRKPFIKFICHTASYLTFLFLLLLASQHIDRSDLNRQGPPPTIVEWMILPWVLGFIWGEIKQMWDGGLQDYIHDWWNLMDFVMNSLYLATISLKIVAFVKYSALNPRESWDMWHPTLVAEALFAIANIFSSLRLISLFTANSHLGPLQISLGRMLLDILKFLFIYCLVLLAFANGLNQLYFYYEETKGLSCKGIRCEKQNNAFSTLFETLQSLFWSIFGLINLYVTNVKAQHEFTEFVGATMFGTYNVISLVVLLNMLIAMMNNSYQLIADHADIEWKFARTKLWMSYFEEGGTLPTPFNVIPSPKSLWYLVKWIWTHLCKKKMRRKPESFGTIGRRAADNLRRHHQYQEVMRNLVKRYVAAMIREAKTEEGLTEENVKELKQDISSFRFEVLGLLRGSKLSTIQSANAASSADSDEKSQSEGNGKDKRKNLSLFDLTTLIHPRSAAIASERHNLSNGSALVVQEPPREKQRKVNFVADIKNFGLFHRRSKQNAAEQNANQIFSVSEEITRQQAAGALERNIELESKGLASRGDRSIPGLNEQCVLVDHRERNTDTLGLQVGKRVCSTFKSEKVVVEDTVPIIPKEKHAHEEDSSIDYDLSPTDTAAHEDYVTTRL
Potassium voltage-gated channel subfamily KQT member 1 (Homo sapiens), sequence (P51787 whole entry, looked up): as the sequence (P51787 whole entry, looked up) above
Potassium voltage-gated channel subfamily KQT member 2 (Rattus norvegicus), sequence (O88943 whole entry, looked up): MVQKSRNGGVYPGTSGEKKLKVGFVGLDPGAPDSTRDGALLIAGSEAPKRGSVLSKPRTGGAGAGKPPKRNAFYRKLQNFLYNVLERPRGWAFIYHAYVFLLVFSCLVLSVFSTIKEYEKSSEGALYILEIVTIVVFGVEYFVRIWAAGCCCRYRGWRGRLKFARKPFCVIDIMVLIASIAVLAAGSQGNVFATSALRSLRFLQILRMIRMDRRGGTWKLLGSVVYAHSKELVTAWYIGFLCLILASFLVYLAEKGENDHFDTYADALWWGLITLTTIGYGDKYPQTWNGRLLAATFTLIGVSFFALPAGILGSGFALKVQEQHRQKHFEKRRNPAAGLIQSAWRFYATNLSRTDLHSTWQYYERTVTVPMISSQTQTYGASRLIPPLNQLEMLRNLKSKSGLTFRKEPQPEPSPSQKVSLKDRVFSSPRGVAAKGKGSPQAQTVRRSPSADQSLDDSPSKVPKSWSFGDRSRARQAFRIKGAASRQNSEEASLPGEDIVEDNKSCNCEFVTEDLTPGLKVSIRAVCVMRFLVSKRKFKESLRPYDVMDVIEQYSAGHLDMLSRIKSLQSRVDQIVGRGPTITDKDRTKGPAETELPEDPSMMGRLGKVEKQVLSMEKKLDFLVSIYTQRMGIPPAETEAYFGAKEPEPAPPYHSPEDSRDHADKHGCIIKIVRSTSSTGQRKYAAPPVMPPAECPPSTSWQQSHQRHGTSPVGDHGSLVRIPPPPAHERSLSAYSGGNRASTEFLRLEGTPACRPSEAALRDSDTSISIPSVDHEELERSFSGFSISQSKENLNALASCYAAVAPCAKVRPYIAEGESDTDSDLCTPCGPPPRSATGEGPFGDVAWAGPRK

As for `Cc1cc(Nc2ccc(N3CCOCC3)cc2)c2cccc(C)c2n1`, in assay [1], the inhibition (usually the change of the read-out against control, counted positive when it falls) was 59% (active). Further, the activity change, negative = inhibition in assay [2] is -24.1% (active). For the same molecule, in assay [3], the signal change vs control was 26.5% (active). Also, in assay [4], the membrane potential signal change is -362% (active). Further, the outcome in [5] and in [6] was inactive.
Regarding `CCOC(=O)N1CCC(O)(c2cc(C)c(C)cc2C)CC1`, the call in [1], in [2], in [3] and in [4] was inactive. In assay [5], the inhibition was 55% (active).
With `Cn1c(=O)n(C)c2cc(C(=O)Nc3ccc4c(c3)OCO4)ccc21`, the molecule was classed as inactive in assay [1], in assay [3], in assay [5] and in assay [6]. The activity change, negative = inhibition in assay [2] was -23.4% (active). In [4], the membrane potential signal change is -371% (active).
As to `CN(C)CCCOc1cccc(Cl)c1`, the activation was 71% (active) in assay [7], 55% (active) in assay [8], 51% (active) in assay [15] and 17.9% (active) in [17]. The results for the potentiation in [9], in assay [10] and in [19] were 32% (active), 37% (active) and 28.7% (active), respectively. Besides, the result in assay [11], in assay [12], in assay [13], in [14], in assay [16] and in assay [18] was inactive. For the same molecule, the outcome in assay [20] and in assay [21] was inactive.
On to `COc1ccccc1OCCNCC(O)COc1cccc2[nH]c3ccccc3c12` (configuration not stated), for which the inhibition in [1] is 28% (active); in assay [5], 61.1% (active). The molecule was classed as inactive in assay [2], in assay [3], in assay [4] and in assay [6].
For the molecule `CC(C)(C)NCc1cc(Br)ccc1OC1CCCC1`, the inhibition in [1] is 36% (active); in assay [5] it was 123% (active). Moreover, the activity change, negative = inhibition in [2] is 74.6% (active). The signal change vs control in assay [3] is 5% (active). In addition, the membrane potential signal change in assay [4] is 38.4% (active).
For the molecule `COc1cc(/C=C2/SC(=S)N(Cc3ccccc3)C2=O)cc(Cl)c1O`, the activation was 144% (active) in assay [7]; 930% (active) in [15]; 156% (active) in assay [17]; 165% (active) in [20]; 1140% (active) in assay [21]. Further, the outcome in assay [8], in assay [11], in assay [12], in assay [13], in assay [14] and in assay [18] was inactive. In addition, the outcome in assay [19] was inactive. Also, the potentiation in assay [9] was 11% (active); in assay [10] it was 21% (active). Further, the potentiation, percent of control in [16] was 310% (active).
`COc1ccc(CC(=O)Nc2sc(Cc3ccccc3)c(C)c2C(N)=O)cc1`: the molecule was classed as inactive in [1], in assay [2], in [3], in assay [4], in assay [5] and in assay [6].
On to `O=C(CCN1CCN(Cc2ccccc2)CC1)Nc1nccs1`, for which the potentiation is 19% (active) in [9], 11% (active) in assay [10] and 17% (active) in assay [19].
Consider `CCCc1cc(=S)n2c([nH]c3ccccc32)c1C#N`, for which the molecule was classed as inactive in assay [1], in [3] and in [25]. Further, the activity change, negative = inhibition in [2] is 33.6% (active). Besides, in assay [4], the membrane potential signal change is 22.1% (active). For the same molecule, the inhibition in assay [5] was 51.5% (active); in [22], 80.5% (active); in assay [24], 91.3% (active). Besides, the fluorescence ratio (Tl flux) in [23] is 0.394.
On to `CCOC(=O)N1CCN(C(=O)c2ccc3c(c2)N(Cc2ccc(C)cc2)CCS3)CC1`, for which the result in [1], in [4], in assay [5] and in assay [6] was inactive. Besides, the activity change, negative = inhibition in assay [2] was 0.69% (active). Moreover, the signal change vs control in assay [3] was 307% (active).
